Source: PubChem (several laboratories)
NCF1 inh: p47phox/p22phox peptide binding inhibitors, primary screen, biochemical, uHTS, NADPH oxidase regulatory subunit; fluorescence polarization, 2 h; inhibition, % at 24.7 µM; 0.53% of 220,000 active
Mcl1 Noxa PPI: Mcl-1/Noxa binding inhibitors, primary screen, biochemical, TR-FRET, 1536-well. inhibition, % at 21.7 µM. 1.5% of 220,000 active. AID 1022, 2008. TR-FRET Mcl-1/Noxa peptide binding, 2 h;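 active = compounds that cut the protein-peptide binding signal by more than 50% relative to plate controls in a single-dose test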;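 note: His-tagged Mcl-1 with rhodamine Noxa BH3 peptide and terbium anti-His antibody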
Mcl1-Bid inh: Mcl-1/Bid binding inhibitors, primary screen, biochemical, TR-FRET, 1536-well. TR-FRET Mcl-1/Bid-Dy647 peptide binding. inhibition, % at 21.7 µM. 0.97% of 220,000 active;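 active = compounds that cut the binding signal by more than half at the single screening dose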;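 note: His-tagged Mcl-1 with europium anti-His antibody binding Bid BH3 peptide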
Bim-Mcl-1: inhibitors of Bim peptide binding to Mcl-1, primary screen, biochemical, bead-based flow cytometry, multiplex; inhibition, % at 10 µM; 0.1% of 190,000 active; Bim peptide-Mcl-1 binding; Induced myeloid leukemia cell differentiation protein Mcl-1 (Homo sapiens), Q07820; in the data active = inhibition above about 40%
14-3-3 Bad inh: inhibitors of 14-3-3 zeta/Bad binding, primary screen, biochemical, TR-FRET, bovine 14-3-3 zeta; 14-3-3 protein zeta/delta (Bos taurus), P63103; TR-FRET 14-3-3zeta/Dy647-pBad peptide displacement, 1 h; inhibition, % at 21.7 µM; 0.71% of 220,000 active; AID 781, 2007;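 active = inhibition above about 70%, limit read from the data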
eIF4E 4G PPI: eIF4E–eIF4G protein interaction inhibitors, primary screen, biochemical, uHTS, TR-FRET, eIF4GI fragment. TR-FRET eIF4E-eIF4GI(517-606) binding, 2 h. Eukaryotic translation initiation factor 4E (Mus musculus) + Eukaryotic translation …. AID 782, 2007. inhibition, % at 21.7 µM. 0.37% of 220,000 active
Hits are given with their value; - = inactive; . = no result shown; [ ] = another dose, or the depositor's remark. Only some compounds are listed: those with a hit (about 3.3% of all), similar ones and a draw of the others.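 Rule for the calls, unless noted: active = inhibition above about 30% (limit read from the data); inactive = the rest.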

SMILES	NCF1 inh	Mcl1 Noxa PPI	Mcl1-Bid inh	Bim-Mcl-1	14-3-3 Bad inh	eIF4E 4G PPI
COc1cc(/C=C/C(=O)OCC(=O)Nc2ccc(C)cc2[N+](=O)[O-])ccc1O	-	55	-	-	-	-
COCCCNC(=O)c1ccccc1Oc1ccccc1	-	-	-	-	-	-
O=C(O)CCCn1cc(NC(=O)c2c(F)cccc2F)cn1	-	-	-	-	-	-
CCCCn1c(NCc2ccc3c(c2)OCO3)nc2ccccc21	-	66.3	-	-	-	-
CCN(CC)S(=O)(=O)c1ccc(C(=O)OCCN2C(=O)c3cccc4c(N5CCOCC5)ccc(c34)C2=O)cc1	-	-	-	-	-	-
CCCCn1c(=O)c(CCC(=O)OCC(=O)NC(=O)NCCC(C)C)nc2ccccc21	-	-	-	-	-	-
CCc1c(C)sc(NC(=O)OC)c1C(=O)N1CCCCC1	37.0	-	-	-	-	-
Fc1ccc(Nc2nc(-c3ccncc3)cs2)cc1	-	51	-	-	-	-
Cc1cc(C)n(/N=C/c2ccc(C(C)C)cc2)c(=O)c1C#N	-	-	-	-	-	-
CC1=C2C(CCS2(=O)=O)CC2(C1)C(=O)OC(C)(C)OC2=O (centres undefined)	-	-	-	66	-	-
C=C(C)C(=O)Nc1cccc(C2=NOC3(C2)C[C@H](C(N)=O)N(C(=O)c2ccccc2C(=O)c2ccccc2)C3)c1 (some centres undefined)	-	71	-	.	-	-
O=C(CSc1ccsc1[N+](=O)[O-])N1CCCCCC1	-	-	-	-	-	-
CCN(CC)C(=O)CN(C)S(=O)(=O)c1cccc2nsnc12	-	-	75.6	-	-	-
COc1cc(/C=C2/SC(=S)NC2=O)ccc1OS(=O)(=O)c1ccc(C)cc1	-	97.6	81.5	-	-	-
CCOc1ccc(CN(C)CC(=O)Nc2ccc(N3CCOCC3)cc2)cc1OC	-	-	-	-	-	-
COc1ccc(Nc2nc(-c3ccc(OC)cc3)cs2)cc1	-	-	-	-	-	-
Cc1nc([N+](=O)[O-])c(C(=O)OCc2ccccc2C#N)n1C	-	-	-	-	-	-
Cc1ccc2sc(=O)[nH]c2c1	-	-	-	.	-	-
CCCC(c1nnnn1Cc1ccco1)N1CCN(C(=O)c2ccco2)CC1 (centres undefined)	-	-	-	-	-	-
CCN1CCN(C(c2cc(OC)ccc2OC)c2nnnn2Cc2ccccc2)CC1 (centres undefined)	-	-	-	-	79	-
Cc1cc2nnc(SCC(=O)N3CCCCC3)n2c(N)n1	-	-	-	-	-	-
COc1cc(/C=N/NC(=O)c2ccc(CN3c4cccc5cccc(c45)S3(=O)=O)cc2)cc(OC)c1O	36.3	72.1	82.2	-	91.8	-
N#Cc1nc(-c2ccc(OCc3ccccc3)cc2)oc1N1CCC(C(N)=O)CC1	55.3	-	-	-	-	-
N#Cc1c(Cl)nc2c(c1C#N)CCCC2	-	-	-	.	-	-
COc1cc(/C=C2\SC(=S)NC2=O)ccc1OS(=O)(=O)c1ccccc1	-	79.0	-	-	-	-
SMILES	NCF1 inh	Mcl1 Noxa PPI	Mcl1-Bid inh	Bim-Mcl-1	14-3-3 Bad inh	eIF4E 4G PPI
Cc1cc(-c2csc(NC(=O)c3ccc(=O)n(C)n3)n2)c(C)n1CC1CCCO1 (centres undefined)	-	54	-	-	-	-
Cc1ccc(-c2csc(NC(=O)C3=NN(C4CCS(=O)(=O)C4)C(=O)CC3)n2)cc1 (centres undefined)	-	-	-	.	-	-
COc1ccc(COC(=O)NNC(=O)c2ccccc2Cl)cc1	-	-	-	47	-	-
CC(=O)NS(=O)(=O)c1ccc(NC(=O)c2oc3c(Cl)cccc3c2C)cc1	-	-	-	.	-	-
CSc1nc(N(C)C)nc(N(C)C#N)n1	-	-	-	-	-	-
O=c1c(C=NCCCO)c(-c2ccccc2)[nH]n1-c1nc2ccccc2s1	-	-	62	-	71	-
CCC(C)(C)n1nnnc1CN(Cc1ccco1)Cc1cc2cc3c(cc2[nH]c1=O)OCO3	-	-	-	-	.	.
Cc1ccc(C)c(NC(=O)CCC(=O)OC(C(=O)c2ccccc2)c2ccccc2)c1 (centres undefined)	-	-	-	-	-	-
COC(=O)c1c(NC(=O)c2cnccn2)sc2c1CCC2	-	-	97	-	-	-
CCCCc1nc2ccc(S(=O)(=O)O)cc2[nH]1	-	-	-	.	-	-
O=S(=O)(/C=C/c1ccccc1)N1CCN(c2nc(-c3cccnc3)nc3ccccc23)CC1	-	-	-	-	-	-
O=C(/C=C/Nc1ccc(F)cc1)c1ccc(Br)cc1	-	-	-	-	-	-
COc1ccc(/C=N/NC(=O)c2ccc(O)cc2O)cc1CSc1ccccn1	-	98.2	-	-	-	-
CCN(CC)c1ccc(NC(=O)COC(=O)c2cccs2)cc1	-	-	-	-	-	-
COc1cccc(OC)c1-c1nn2c(-c3cc(-c4ccccc4)n[nH]3)nnc2s1	54.4	-	-	.	-	-
COc1ccc(/C=N/NC(=O)c2ccc(CN3c4cccc5cccc(c45)S3(=O)=O)cc2)cc1	-	-	-	-	-	-
O=Cc1cccn1-c1ccc(O)cc1	-	-	-	-	-	-
COc1cc(/C=C(\C#N)c2[nH]nc(N)c2C#N)cc(OC)c1O	-	56.4	-	-	-	-
Cc1ccc(OCCOC(=O)CCc2nc3ccccc3c(=O)[nH]2)cc1	-	-	-	-	-	-
CC(=O)N1N=C(c2ccc(Cl)cc2)CC1c1ccco1 (centres undefined)	-	-	-	.	-	-
O=C(Cc1ccc(F)cc1)Oc1ccc(C(=S)N2CCCC2)cc1	-	-	-	-	-	-
Cc1ccc(-c2ccc(/C=N/NC(=S)Nc3ccccc3)o2)cc1[N+](=O)[O-]	-	-	-	-	-	-
CCOC(=O)N1CCC(N2CCN(S(=O)(=O)CC)CC2)CC1	-	-	-	-	72	-
CC(C)c1cc(C(=O)O)c2cnn(C(C)C)c2n1	-	-	-	.	-	-
CCOC(=O)Cc1nnc(Nc2ccc(C)cc2C)c2ccccc12	-	-	-	-	-	-
COC(=O)c1ccc(OCc2cc(=O)n3ccsc3n2)cc1	-	-	65.0	-	-	-
O=C(C1=C(O)C(=O)N(c2ncccn2)C1c1cccc(Cl)c1)c1ccco1 (centres undefined)	-	63	-	-	-	-
